# In all, about 94,000 compounds went through this assay and about 410 (0.44%) were called active. This is one part of a sample in which actives are shown more often than they occur. Unmarked numbers belong to inactive results.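 How the source made its calls: active means inhibition above about 30% together with a positive call from visual inspection of the well image (limit read from the data); inconclusive means inhibition above a set limit but visual check negative; inactive means inhibition not above a set limit, visual check negative.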
# Assay: inhibitors of IL-1B driven NFkB p65 nuclear import, primary screen, imaging, HUVEC, IL-1B stimulus, high-content imaging (AID 796);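 further: nuclear over cytoplasmic p65 intensity ratio measured by imaging; 0% = IL-1B stimulated DMSO wells and 100% = unstimulated DMSO wells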
# Conditions: HUVEC IL-1B NFkB p65 nuclear translocation imaging; at 2 µM; stronger effect = higher value
row,SMILES,inhibition
1,O=C(NCc1ccccc1Cl)c1csc2c1CCCCC2,6.8%
2,C=CCn1c(COc2ccccc2)nnc1SCC(=O)NCC(=O)OCC,-6.1%
3,O=C(Nc1ncc2c(n1)-c1ccccc1OC2)c1ccc(Cl)cc1,3.3%
4,CN(C)c1ccnc2sc3c(=O)n(-c4ccc(Cl)cc4)cnc3c12,-8.3%
5,O=C(CSc1nnc(Cn2cnc3ccccc32)o1)c1ccccc1,98.8% (active)
6,CCOCc1nnc(NC(=O)CSc2ccc(C)cc2)s1,3.5%
7,CC(C)(CNCC(O)c1ccccc1)N1CCOCC1 (stereo unspecified),-8.1%
8,CSCCC(C(=O)NC1=NCCS1)N1C(=O)c2ccccc2C1=O (stereo unspecified),-15.1%
9,CCCNC(=S)NC1CC2CCCC(C1)N2CC(C)C (stereo unspecified),-10.2%
10,COC(=O)Nc1sc2nc(C)cc(C)c2c1-n1cccc1,8.1%
11,Cc1ccc(S(=O)(=O)c2c(COC(=O)c3cccc(Cl)c3)c(-c3ccccc3)nn2C)cc1,-7.8%
12,CC(C)(C)NC(=O)COc1ccc(CNc2ccc3[nH]c(=O)[nH]c3c2)cc1,6.7%
13,COc1ccc(C(=O)Oc2cc(/C=N/NS(=O)(=O)c3ccc(C)cc3)ccc2OC)cc1,-13.4%
14,Cc1cc(C)c([N+](=O)[O-])cc1-c1ccc(/C=N/NC(=O)c2nonc2N)o1,-17.6%
15,CSc1nc(N(C)NC(=O)c2cccc(C)c2)c2ccccc2n1,34.2% (active)
16,COC(=O)c1c(CCl)noc1C(=O)NC(C)C,-0.8%
17,CCCOc1ccccc1C1CC(=O)Nc2cc3c(cc21)OCO3 (stereo unspecified),-2.7%
18,O=C(Nc1nnc(CCOCCOCCc2nnc(NC(=O)c3ccco3)s2)s1)c1ccco1,2.1%
19,COc1cc(C(=O)N2CCN(C/C=C/c3ccccc3)CC2)cc(OC)c1C,-3.7%
20,COc1ccc(C(F)(F)F)cc1N/C=C\c1nnnn1-c1ccc(C)cc1,7.9%
21,CCCCNc1ccc(C(=O)Nc2cccc(C)n2)cc1[N+](=O)[O-],-3.1%
22,Cc1ccc(N)cc1-n1c(C)ccc1C,4.3%
23,CCC(C)NC(=O)c1ccccc1NC(=O)c1ccccc1N(C)S(C)(=O)=O (stereo unspecified),-10.8%
24,CCCCC(=O)N/N=C(\C)CC(=O)Nc1cc(Cl)ccc1OC,-3.2%

row,SMILES,inhibition
1,COc1ccc(OC)c(S(=O)(=O)Nc2ccccc2F)c1,-16.7%
2,O=C(CNC(=O)c1cc2c(s1)CCC2)Nc1ccccc1Br,-43.6%
3,Cc1cccc(NC(=O)CSc2nnc(CCCCCNC(=O)OC(C)(C)C)o2)c1C,55.4% (active)
4,Cn1c(CO)cnc1SCc1ccccc1,-4.6%
5,O=C(Nc1ccc(-n2ccnc2P(=O)(O)c2ccccc2)cc1)c1ccccc1Br,-9.1%
6,Cc1ccc(/C=N/NC(=O)C(NC(=O)c2ccccc2)c2n[nH]c(=O)c3ccccc23)cc1 (stereo unspecified),-3.6%
7,Cc1ccc(S(=O)(=O)N(C)C2(C)CCS(=O)(=O)C2)cc1 (stereo unspecified),-19.1%
8,N#C/C(=C/c1ccc(Cl)cc1)NC(=O)c1ccccc1,0.7%
9,COc1ccc(OCC(=O)N2CCN(C(=O)c3cccs3)CC2)cc1,42.9% (active)
10,CCOc1ccccc1NC(=O)C1CCCN(C(=O)Nc2ccccc2)C1 (stereo unspecified),40.5% (active)
11,O=S(=O)(c1cnccc1N1CCN(/N=C/c2ccc(Br)cc2)CC1)N1CCCCC1,-15.8%
12,CC(C)CNS(=O)(=O)c1ccc(OCC(=O)Nc2ccc3c(c2)OCO3)c(Cl)c1,-10.8%
13,S=c1[nH]nc(-c2ccco2)n1/N=C/c1ccc(Br)s1,-1.5%
14,O=C(CSc1nc(C2CC2)nc2ccccc12)Nc1ccc2c(c1)OCCO2,4.6%
15,CN(C)/C=C(\C#N)C(=O)c1cccnc1Oc1cccc(F)c1,-5.1%
16,CC(=O)c1cn(CCCCCCCCCCn2cc(C(C)=O)c(=O)[nH]c2=O)c(=O)[nH]c1=O,-1.7%
17,COc1ccccc1NC(=O)/C=C/C(N)=O,43.6% (active)
18,CCc1nc(C)ccc1OCC(=O)N(CC)CC,5.7%
19,O=C(Nc1nnc(SCc2c(Cl)cccc2Cl)s1)C1CCCO1 (stereo unspecified),6.6%
20,CN(C)/C=C(\C#N)C(=O)c1cccnc1Oc1ccc(F)cc1F,5.5%
21,CC(=O)Nc1ccc(S(=O)(=O)N2CCN(C(=O)c3ccccc3F)CC2)cc1,-10.6%
22,CC(=O)Nc1ccc(C(=O)CSc2nnc(Cc3ccccc3)o2)cc1,-5.2%
23,OC(c1ccccc1)c1nccn1Cc1ccccc1 (stereo unspecified),-26.3%
24,CCN(CC)C(=O)CSc1nc2ccccc2o1,-3.4%

row,SMILES,inhibition
1,Fc1ccc(CNc2nc3ccccc3n3nnnc23)cc1,-20.9%
2,CCC1(C)Cc2c(sc3[nH]c(=S)n(Cc4ccccc4)c(=O)c23)CO1 (stereo unspecified),-4.8%
3,N/C(=N\OC(=O)c1cc(-c2ccccc2)nc2ccccc12)c1ccncc1,8%
4,CCOC(=O)c1c(NC(=O)CSc2nnc(C)c(=O)[nH]2)sc2c1CCC2,7.7%
5,Cc1ccc(C(=O)c2c(NC(=O)c3ccncc3)sc3c2CCCC3)cc1,2.2%
6,COc1ccc(/C=N\NC(=O)c2sc(N)nc2C)cc1OC,1.2%
7,COc1cc(/C=N/O)cc(Br)c1OCc1cccc(Cl)c1,-0.3%
8,CN(C)c1ccnc(Oc2ccc(F)cc2)c1C#N,-4.4%
9,COc1cc(C(=O)NC(=S)NCc2ccco2)cc(OC)c1OC,-3.4%
10,COc1ccc(OCC(=O)N2CCN(C(=O)COc3ccccc3)CC2)cc1,-0.4%
11,O=C(CSCc1c(Cl)cccc1Cl)NN1C(=O)c2ccccc2C1=O,7.6%
12,CC1(C)CC(=O)C=C(NCCCN2CCCC2=O)C1,99.7% (active)
13,CC(C)C(=O)NC(=S)Nc1ccccc1F,1.1%
14,CCc1ccc(/C=N/NC(=O)c2ccc(OC3CCCC3)cc2)s1,0.3%
15,COc1ccc(S(=O)(=O)N2CCOCC2)c(C)c1C,-1.9%
16,CCn1c2ccccc2c2cc(NC(=O)C/C(C)=N/NC(=O)c3ccccc3N)ccc21,-8.3%
17,O=C(/C=C/c1ccco1)Nc1ccc(Oc2ccccc2)cc1,-2.7%
18,Cc1ccc(NC(=S)Nc2ncccc2C)c(C)c1,8.4%
19,Cn1c(CNc2nc(-c3ccccc3)cs2)nnc1SCC(=O)c1ccccc1,-14.8%
20,CC(C)c1ccc(N2CCN(C(=O)c3ccccc3NC(=O)/C=C(\C(=O)O)c3ccccc3)CC2)cc1,-24.1%
21,O=C(CSc1nc2ncccc2[nH]1)Nc1ccc2c(c1)OCCO2,97% (active)
22,COc1ccc(C2CC(c3cccs3)=Nc3ccccc3S2)cc1OC (stereo unspecified),-4%
23,CC(C)C(NS(=O)(=O)c1cccs1)C(=O)Nc1nc(C(C)(C)C)cs1 (stereo unspecified),1.6%
24,Cc1occc1C(=O)NNC(=S)NCC(C)C,-8.5%

row,SMILES,inhibition
1,CN(CC(=O)Nc1cccc2c1CCCC2)S(=O)(=O)c1ccc(Cl)cc1,8.4%
2,COc1ccc(/C=C(/NC(=O)c2ccc(C)cc2)c2nc3ccccc3[nH]2)cc1OC,-9.9%
3,Cc1nnc(SCC(=O)N/N=C/c2cn(-c3ccccc3)nc2-c2ccc(F)cc2)n1-c1ccccc1,16.3%
4,Cc1ccccc1N1CCN(CCCOc2ccc3c(C)cc(=O)oc3c2)CC1,-2.5%
5,CCCCOc1ccc(C(=O)NCc2ccncc2)cc1,-7.4%
6,N#Cc1ccc(-c2ccc(F)cc2)nc1Sc1ccccc1,0%
7,COC(CNC(=O)Cn1ncc2ccsc2c1=O)OC,-11.2%
8,COc1ccc(S(=O)(=O)Nc2ccc(F)cc2)c(C)c1C,74% (active)
9,Cc1ccccc1NC(=O)C(C)c1ccc(-c2ccccc2)c(F)c1 (stereo unspecified),-13%
10,Cc1cc(=O)oc2cc(OC(C)C(=O)Nc3ccc(N4CCOCC4)cc3)ccc12 (stereo unspecified),22.6%
11,COc1ccc(C(=O)NC(=S)Nc2ccccc2N2CCN(S(C)(=O)=O)CC2)cc1OC,-15.4%
12,Cc1ccc(C(=O)/C=C/c2c(C)nn(-c3ccccc3)c2Cl)cc1,15.3%
13,O=C(Oc1ccccc1C(=S)N1CCCCC1)c1cc([N+](=O)[O-])cc([N+](=O)[O-])c1,-5.6%
14,c1ccc(COc2ccccc2CNCc2cccnc2)cc1,-12.3%
15,CC(C)(C)c1ccc(C(=O)CSc2ncn[nH]2)cc1,-29.2%
16,CONC(=O)c1cc(OCC(F)(F)F)ccc1OCC(F)(F)F,4.4%
17,COc1ccccc1NC(=O)c1ccc(C)s1,-3.2%
18,O=C(NCCCCCCCCCNC(=O)C(F)(F)F)C(F)(F)F,8.3%
19,O=C(/C=C/Sc1ncn[nH]1)c1ccc(Cl)cc1,47.7% (active)
20,Cn1c(C(=O)OC(C(=O)NC2CCCCC2)c2ccccn2)cc2sccc21 (stereo unspecified),-1.9%
21,COc1ccc(CC(=O)Nc2ccc(-c3nnc(-c4ccc(C)cc4)o3)cc2)cc1,-3.1%
22,Cc1ccc(-n2nc(N)c3c(=O)oc(N(C)C)nc32)cc1,-5.7%
23,O=S(=O)(c1cccc2nonc12)N1CCN(c2cccc(Cl)c2)CC1,-0.1%
24,CCOCC(=O)Nc1sc2c(c1C(=O)OCC)CCCC2,31.1% (active)

# Source: PubChem BioAssay AID796 (Columbia University Molecular Screening Center, 2007)
